Screening data as filed in PubChem.
Rows were chosen to be rich in hits. Some 1.2% of all compounds tested hit in one or more screens of this group.
RGS8-Gao reg: regulators of human RGS8-Galphao interaction | AID 1423 | multiplexed bead flow cytometry, RGS8-Galphao binding; actives lie on both sides | actives 0.34% (n = 220,000) | response (percent of control binding), % at 10 µM; in the data active = response below about 60% or above about 140%; inactive = in between;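 note: Galphao activated as the GDP aluminium fluoride complex binding bead-coupled RGS8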
Target sequence (P09471 whole entry, looked up): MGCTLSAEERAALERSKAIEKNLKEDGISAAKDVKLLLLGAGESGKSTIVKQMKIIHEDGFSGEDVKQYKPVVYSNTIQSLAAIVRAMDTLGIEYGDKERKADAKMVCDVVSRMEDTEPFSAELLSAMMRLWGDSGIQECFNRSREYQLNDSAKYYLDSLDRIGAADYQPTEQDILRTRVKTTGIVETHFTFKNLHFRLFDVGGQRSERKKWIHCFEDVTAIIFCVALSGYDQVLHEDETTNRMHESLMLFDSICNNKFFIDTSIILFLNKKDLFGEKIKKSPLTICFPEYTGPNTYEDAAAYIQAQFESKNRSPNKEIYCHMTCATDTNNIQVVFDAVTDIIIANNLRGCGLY
RGS7-Gao: modulates binding of RGS7 to human Galphao; P09471; Multiplexed bead flow cytometry; actives lie on both sides; binding response (% of control), % at 10 µM; actives 0.35% (n = 220,000); in the data active = binding response below about 49% or above about 150%; inconclusive = no clear call, values can overlap the other calls; inactive = in between;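 note: fluorescent Galphao held in activated GDP-AlF4 state binding bead-coupled RGS7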
GSH bead fluor: compound fluoresces at 488/530 nm on GSH beads; GSH beads flow cytometry, compound fluorescence 488/530 nm; stronger effect = higher value; fluorescence (KMESF) at 10 µM; actives 0.25% (n = 190,000); AID 1776; in the data active = fluorescence above about 89;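 note: glutathione beads carrying GST-tagged Bcl family fusion proteins plus one bare bead set; values are compound well signal with DMSO vehicle wells as background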
Avidin fluor: compound fluoresces at 488/530 nm on avidin beads | compound fluorescence 488/530 nm, flow cytometry; stronger effect = higher value | fluorescence (KMESF) at 10 µM | actives 0.38% (n = 220,000) | AID 1775; in the data active = fluorescence above about 47
RGS4-Gao reg: human RGS4-Galphao interaction regulation. binding response (% of control), % at 10 µM. AID 1415. Multiplexed bead flow cytometry, RGS4-Galphao binding; actives lie on both sides. actives 0.33% (n = 220,000). P09471; in the data active = binding response below about 49% or above about 150%; inactive = in between;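 note: fluorescent Galphao activated with aluminum fluoride binding bead-coupled RGS4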
RGS16-Gao HTS: modulates binding between human RGS16 and Galphao. binding response (% of control), % at 10 µM. O15492+P09471. actives 0.38% (n = 220,000). bead-based flow cytometry RGS16-Galphao binding, fluorescence; actives lie on both sides;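 note: Galphao activated by GDP with aluminum fluoride before binding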
RGS4-Gao HTS: RGS4-Galphao interaction regulator (human); shares compounds with RGS16-Gao HTS; multiplexed bead flow cytometry, RGS–Galpha-o binding; RGS4–Galpha-o binding response, % at 10 µM; actives 99% (n = 1,600);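 note: fluorescently labeled Galpha-o bound to GDP with aluminium fluoride binding biotinylated RGS beads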
Avidin counter: counter-screen: compounds disrupting biotin binding to avidin beads | shares compounds with RGS16-Gao HTS | streptavidin beads, fluorescein-biotin binding, flow cytometry | inhibition, % at 10 µM | 1,700 tested, under 10 active | AID 1783;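 active = inhibition above 50%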;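 note: median green fluorescence of gated singlet beads compared with DMSO control wells; 0% = DMSO wells and 100% = complete loss of bead fluorescence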
RGS8-Gao single: confirmation of regulators of human RGS8-Galphao interaction | shares compounds with RGS16-Gao HTS | bead-based flow cytometry RGS8-Galphao binding, fluorescence; actives lie on both sides | binding response (% of control), % at 10 µM | actives 3% (n = 1,700); in the data active = binding response below about 72% or above about 130%; inactive = in between;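 note: Galphao activated as GDP AlF4 complex before binding bead RGS8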
RGS7-Gao single: confirmation of regulators of human RGS7-Galphao interaction. bead-based flow cytometry RGS7-Galphao binding; actives lie on both sides. actives 7.8% (n = 1,700). response (percent of control binding), % at 10 µM. shares compounds with RGS16-Gao HTS. AID 1837; in the data active = response below about 75% or above about 130%; inactive = in between;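 note: fluorescent Galphao activated with GDP and aluminum fluoride binding bead-coupled RGS7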
RGS16-Gao single: confirmation of regulators of human RGS16-Galphao interaction; shares compounds with RGS16-Gao HTS; bead-based flow cytometry, RGS16-Galphao binding; actives lie on both sides; response (% of control binding), % at 10 µM; actives 4% (n = 1,700); AID 1838; in the data active = response below about 74% or above about 130%; inactive = in between;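 note: Galphao activated as the GDP aluminium fluoride complex binding bead-coupled RGS16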
RGS4-Gao single: confirmation of regulators of human RGS4-Galphao interaction; RGS4-Galphao binding, multiplexed bead flow cytometry; actives lie on both sides; shares compounds with RGS16-Gao HTS; binding response (% of control), % at 10 µM; actives 4% (n = 1,700); in the data active = binding response below about 74% or above about 130%; inactive = in between
RGS19-Gao single: confirmation of regulators of human RGS19-Galphao interaction. shares compounds with RGS16-Gao HTS. bead-based flow cytometry RGS19-Galphao binding; actives lie on both sides. response (percent of control binding), % at 10 µM. actives 5% (n = 1,700). AID 1841; in the data active = response below about 50% or above about 160%; inactive = in between;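 note: 100% = no compound control and 0% = blank background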
Target sequence (P09471 whole entry, looked up): as above
Target sequence (P49795 whole entry, looked up): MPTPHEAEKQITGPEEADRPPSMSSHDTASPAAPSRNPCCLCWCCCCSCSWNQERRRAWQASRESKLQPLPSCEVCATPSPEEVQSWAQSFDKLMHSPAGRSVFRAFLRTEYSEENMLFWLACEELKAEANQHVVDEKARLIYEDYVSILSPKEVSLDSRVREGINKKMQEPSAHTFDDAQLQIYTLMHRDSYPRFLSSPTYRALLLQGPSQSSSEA
Active calls of the source: *; [ ] = another dose, or the depositor's remark. Unless noted, the rule behind the calls is not given here.

`CN1CCN(NC(=S)Nc2ccc(Oc3ccccc3)cc2)CC1` gave RGS8-Gao reg 98, RGS7-Gao 101, GSH bead fluor 17, Avidin fluor 9, RGS4-Gao reg 99 and RGS16-Gao HTS 96.
`CC(=O)c1cccc(NC(=O)NCCc2c[nH]c3ccccc23)c1` gave RGS8-Gao reg 96, RGS7-Gao inconclusive, Avidin fluor 7, RGS4-Gao reg 89 and RGS16-Gao HTS 88.
O=C(O)/C=C/C(=O)NNc1ncnc2ccccc12 was read as RGS8-Gao reg 98, RGS7-Gao inconclusive, Avidin fluor 8, RGS4-Gao reg 103 and RGS16-Gao HTS 100.
Screening CCCCn1c(-c2csc(C(C)C)c2)n[nH]c1=S returned RGS8-Gao reg 76, RGS7-Gao 100, GSH bead fluor 5, Avidin fluor 2, RGS4-Gao reg 99, RGS16-Gao HTS 38, Avidin counter -1, RGS8-Gao single 102, RGS7-Gao single 109, RGS16-Gao single 104, RGS4-Gao single 102 and RGS19-Gao single 101.
Screening COc1ccc(CN2CCN(c3cccc(C)c3C)CC2)cc1OC returned RGS8-Gao reg 101, RGS7-Gao 99, GSH bead fluor 54, Avidin fluor 11, RGS4-Gao reg 101 and RGS16-Gao HTS 100.
O=C1C(=O)c2ccc(-c3ccccc3)cc2-c2ccccc21 was read as RGS8-Gao reg 134, RGS7-Gao 112, GSH bead fluor 38, Avidin fluor 5, RGS4-Gao reg 116, RGS16-Gao HTS 259*[activator], RGS4-Gao HTS 116*, Avidin counter -1, RGS8-Gao single 94, RGS7-Gao single 96, RGS16-Gao single 92, RGS4-Gao single 94 and RGS19-Gao single 62.
O=c1c2ccccc2nnn1CSc1nc2ccccc2[nH]1 was read as RGS8-Gao reg 98, RGS7-Gao 100, GSH bead fluor 12, Avidin fluor 9, RGS4-Gao reg 101 and RGS16-Gao HTS 92.
Screening COC(=O)c1sccc1NC(=O)c1cc(C)on1 returned RGS8-Gao reg 110, RGS7-Gao 96, GSH bead fluor 44, RGS4-Gao reg 99, Avidin counter -1, RGS8-Gao single 100, RGS7-Gao single 103, RGS16-Gao single 102, RGS4-Gao single 100 and RGS19-Gao single 112.
For O=c1c2ccccc2c(C=NC2CCS(=O)(=O)C2)c(O)n1-c1ccccc1 (configuration not stated) the results were RGS8-Gao reg 94, RGS7-Gao 91, GSH bead fluor 27, Avidin fluor 8, RGS4-Gao reg 90 and RGS16-Gao HTS 93.
Screening c1ccc(-c2csc(Nc3ccc4c(c3)OCCO4)n2)cc1 returned RGS8-Gao reg 55*, RGS7-Gao 50*, GSH bead fluor 11, Avidin fluor 4, RGS4-Gao reg 91, RGS16-Gao HTS 92, RGS4-Gao HTS 91*, Avidin counter 1, RGS8-Gao single 107, RGS7-Gao single 109, RGS16-Gao single 106, RGS4-Gao single 104 and RGS19-Gao single 115.
For O=C(Nc1ccc2c(c1)N(Cc1ccccc1)C(=O)c1ccccc1S2)NC1CC1 the results were RGS8-Gao reg 89, RGS7-Gao 94, GSH bead fluor 24, Avidin fluor 8, RGS4-Gao reg 89 and RGS16-Gao HTS 75.
O=C1c2ccccc2C(=O)N1CCCCN(C(=O)c1ccc([N+](=O)[O-])cc1)c1ccc(Cl)cc1 was read as RGS8-Gao reg 98, RGS7-Gao 94, GSH bead fluor 25, Avidin fluor 11, RGS4-Gao reg 93 and RGS16-Gao HTS 92.
O=C(CNC(=O)c1cccc(OC(F)F)c1)OCc1cc(=O)n2cc(Br)ccc2n1 was read as RGS8-Gao reg 99, RGS7-Gao 90, GSH bead fluor 10, Avidin fluor 5, RGS4-Gao reg 93 and RGS16-Gao HTS 98.
`OCC1CCCN(Cc2cn(Cc3ccccc3)nc2-c2cc3ccccc3o2)C1` (configuration not stated) gave RGS8-Gao reg 104, RGS7-Gao 92, GSH bead fluor 11, Avidin fluor 10, RGS4-Gao reg 100 and RGS16-Gao HTS 107.
For CCN1CCN(C(=S)c2ccc(OCC(=O)NCc3ccccc3)cc2)CC1 the results were RGS8-Gao reg 90, RGS7-Gao 154*[activator], GSH bead fluor 9, Avidin fluor 8, RGS4-Gao reg 101, RGS16-Gao HTS 83, RGS4-Gao HTS 101*, Avidin counter 0, RGS8-Gao single 97, RGS7-Gao single 112, RGS16-Gao single 97, RGS4-Gao single 101 and RGS19-Gao single 101.
`COc1c(F)c(F)c(C(=O)Nc2ccc(N3CCN(Cc4ccccc4)CC3)cc2)c(F)c1F` gave RGS8-Gao reg 175*[activator], RGS7-Gao 128, GSH bead fluor 10, Avidin fluor 6, RGS4-Gao reg 141, RGS16-Gao HTS 449, RGS4-Gao HTS 141*, Avidin counter -1, RGS8-Gao single 98, RGS7-Gao single 100, RGS16-Gao single 99, RGS4-Gao single 99 and RGS19-Gao single 103.
For Cc1cc(C)n(C(=O)COc2ccc([N+](=O)[O-])cc2)n1 the results were RGS8-Gao reg 102, RGS7-Gao 102, GSH bead fluor 8, Avidin fluor 3, RGS4-Gao reg 102 and RGS16-Gao HTS 108.
For Cc1cc(N2CCN(C(c3ccccc3)c3ccccc3)CC2)n2ncnc2n1 the results were GSH bead fluor 55, Avidin counter 0, RGS8-Gao single 98, RGS7-Gao single 86, RGS16-Gao single 91, RGS4-Gao single 90 and RGS19-Gao single 75.
